C-LANA FP: inhibitors of KSHV LANA C-terminal domain DNA binding; MBP-C-LANA/FAM-LBS DNA binding, fluorescence polarization; inhibition, % at 9 µM; 0.078% of 340,000 active; AID 504423;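 active = highest replicate inhibition at or above 60% at 9 µM, even if other replicates fall short; inactive = all replicates below 60% inhibition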;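 note: 0% = neutral control wells and 100% = 4 µM acridine orange control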
RTF Ca sens act: increases calcium sensitivity of human cardiac regulated thin filaments. P19429+P45379. IANBD-labeled TnC RTF fluorescence at EC20 calcium; 0% EC20 calcium, 100% full calcium. activation, % at 7.2 µM. 0.24% of 340,000 active. AID 493008;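 active = activation above the mean over all tested compounds plus 3 SD, cut at about 30% in these data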;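 note: rise in fluorescence read as greater calcium sensitivity of cardiac thin filaments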
eLon inh: inhibitors of E. coli Lon protease | inhibition, % at 7.94 µM | 0.42% of 360,000 active | AID 602123 | purified E. coli Lon protease, fluorescence polarization | P0A9M0; in the data active = inhibition above about 13%, passing the limit was not always enough;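 note: 0% = enzyme with probe and DMSO and 100% = no enzyme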
Target sequence (P0A9M0 whole entry, looked up): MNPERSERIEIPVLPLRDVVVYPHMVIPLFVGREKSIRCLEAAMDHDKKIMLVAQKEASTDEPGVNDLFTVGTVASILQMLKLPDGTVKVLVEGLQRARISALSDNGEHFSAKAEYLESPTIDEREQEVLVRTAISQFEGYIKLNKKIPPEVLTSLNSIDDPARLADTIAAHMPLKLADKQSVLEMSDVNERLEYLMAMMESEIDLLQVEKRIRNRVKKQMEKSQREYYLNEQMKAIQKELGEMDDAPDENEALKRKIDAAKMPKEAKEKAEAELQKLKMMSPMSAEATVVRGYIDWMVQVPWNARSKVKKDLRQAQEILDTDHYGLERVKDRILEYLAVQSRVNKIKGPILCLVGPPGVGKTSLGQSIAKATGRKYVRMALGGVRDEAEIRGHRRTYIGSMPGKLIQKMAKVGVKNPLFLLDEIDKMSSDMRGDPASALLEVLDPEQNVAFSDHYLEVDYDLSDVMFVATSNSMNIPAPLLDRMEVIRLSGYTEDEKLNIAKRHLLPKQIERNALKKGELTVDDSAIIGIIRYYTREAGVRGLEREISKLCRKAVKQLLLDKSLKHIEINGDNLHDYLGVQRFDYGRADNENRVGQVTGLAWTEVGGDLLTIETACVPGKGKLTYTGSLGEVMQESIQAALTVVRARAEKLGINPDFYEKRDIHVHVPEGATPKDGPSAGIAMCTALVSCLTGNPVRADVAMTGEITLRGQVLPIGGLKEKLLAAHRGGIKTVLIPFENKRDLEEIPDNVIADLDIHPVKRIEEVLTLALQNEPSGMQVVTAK
Keap1-Nrf2 PPI: Keap1-Nrf2 (human) interaction inhibition | Q14145 | Keap1 Kelch-Nrf2 peptide fluorescence polarization, 1536-well | inhibition, % at 9.4 µM | 0.15% of 340,000 active | AID 504523; in the data active = inhibition above about 12%;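 note: human Keap1 Kelch domain with fluorescein labeled Nrf2 9mer peptide probe; 0% = neutral control wells and 100% = peptide positive control; higher means more block of Keap1 binding to Nrf2 peptide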
Cardiac RTF inh: cardiac RTF calcium desensitization | P19429+P45379 | IANBD-labeled cardiac RTF, Ca2+ fluorescence | inhibition, % at 7.15 µM | 0.12% of 340,000 active;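 active = inhibition above the mean inhibition of all tested compounds plus 3 SD, cut at about 17% in these data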;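 note: assay run at fixed EC70 calcium of 1.6 mM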
RTF inh confirm: cardiac RTF calcium sensitivity inhibition, confirmation | reconstituted cardiac thin filaments, calcium sensitivity fluorescence | AID 504635 | inhibition, % at 7.15 µM | 8% of 360 active | shares compounds with Cardiac RTF inh; in the data active = inhibition above about 18%
* hit, by the source's call; . = not tested or not shown. Most compounds without a hit are left out; they make up all but 0.82% or so of the library.

SMILES	C-LANA FP	RTF Ca sens act	eLon inh	Keap1-Nrf2 PPI	Cardiac RTF inh	RTF inh confirm
CCN1C(=O)/C(=C\N2CCN(C(=O)c3ccco3)CC2)SC1=S	4.6	7.2	5.5	6.3	-1.6	.
COc1ccc(-c2nn(-c3ccccc3)cc2C(=O)NCCCn2ccnc2)cc1	-0.9	-3.9	4.1	1.0	26.1*	-7.8
COc1ccccc1Cn1c(C)c(C(=O)NCCC#N)sc1=O	.	.	-5.5	.	.	.
Cc1cc(C)n2c(SCC(=O)Nc3cc(C)on3)nnc2n1	2.5	-4.3	-5.3	0.1	17.7*	-5.3
CCOc1ccc2nc3cc(N=Nc4ccc(N)nc4N)ccc3c(N)c2c1	-0.1	-12.5	40.4	5.4	25.0*	40.6*
Cc1nn(-c2ccc(F)cc2F)c(=O)c2noc(C)c12	0.4	-1.0	-4.1	1.0	0.1	.
C[C@H]1Cn2cnc(C(=O)Nc3cccc(Cl)c3)c2C(=O)N1	.	.	-1.6	.	.	.
COc1ccc(CCN(Cc2ccccn2)C(=S)Nc2cccc(SC)c2)cc1OC	0.7	-4.3	7.9	2.5	20.4*	-1.3
N#CC1=C(N)SC(N)=C(C#N)C1c1ccc([N+](=O)[O-])cc1	-1.4	10.0	-106.7	-10.8	-22.5	.
COCCn1c(=NC(=O)C2COc3ccccc3O2)sc2cc(S(N)(=O)=O)ccc21 (stereo not given)	-1.7	-5.2	-6.3	-0.3	-4.0	.
O=C(Nc1nnc(-c2ccccc2)o1)Nc1ccc(F)cc1F	1.0	-7.4	-5.1	1.4	17.3*	4.5
COc1cccc(C(=O)Nc2cccc(C(=O)N3CCOCC3)c2)c1	0.2	-6.7	-1.9	-0.9	21.0*	-1.6
CSc1nc2ccc(NC(=O)NC(=O)c3c(F)cccc3F)cc2s1	1.2	0.3	-0.1	1.3	-0.4	.
COCCN(C(=O)COC(=O)c1cc2c(s1)CCC2)c1c(N)n(Cc2ccccc2)c(=O)[nH]c1=O	25.5	-26.9	-11.0	6.2	19.9*	16.0
N#Cc1ccc(CN2CCN(C(=O)C3CC(=O)N(c4ccc5c(c4)OCCO5)C3)CC2)cc1 (stereo not given)	.	.	0.3	.	.	.
CC(COc1ccc(/C=C/c2ccccc2)cc1)[N+](C)(C)C (stereo not given)	-2.6	5.4	0.6	-3.9	20.8*	-7.1
COc1ccc(CCN2C(=O)COc3ccccc3C2C(=O)Nc2ccc3c(c2)OCCO3)cc1OC (stereo not given)	.	.	-4.8	.	.	.
Cc1nnc(SCC(=O)NCCN2C(=O)CSC2=O)n1-c1ccccc1	0.1	-4.7	-1.2	0.8	22.9*	-1.0
CCCCNC(=O)CSc1nc2ccc(N3CCOCC3)cc2c(=O)n1Cc1ccc(OC)cc1	-1.7	0.9	12.3	-5.6	18.9*	-1.2
NC(=S)Nc1nc2ccccc2s1	0.5	-5.7	2.7	1.7	19.0*	-5.3
CCCc1nc2c(Cl)cc(C(F)(F)F)cn2c1Cc1ccc(OC)cc1C	.	.	-4.4	.	.	.
COc1ccc(Nc2cccccc2=O)cc1	0.9	0.5	-2.7	1.7	-0.8	.
O=C(O)/C=C/C(O)c1ccc(Cl)cc1 (stereo not given)	-0.2	-3.1	-1.5	-2.1	18.4*	-4.8
COc1ccc(C(NC(=O)C2CCN(CCOc3ccc(Cl)cc3)CC2)c2cccs2)cc1 (stereo not given)	.	.	3.2	.	.	.
CCOC(=O)c1sc2nc(OCc3cccnc3)cc(C)c2c1N	.	.	-13.9	.	.	.
SMILES	C-LANA FP	RTF Ca sens act	eLon inh	Keap1-Nrf2 PPI	Cardiac RTF inh	RTF inh confirm
CCOc1ccc(C2C(C(=O)c3cccs3)=C(O)C(=O)N2Cc2cccnc2)cc1 (stereo not given)	0.6	6.4	9.8	-2.4	18.8*	0.5
CC(C)(C)C(=O)Nc1ncccc1C(O)c1cccc(C(F)(F)F)c1 (stereo not given)	0.4	-9.6	-0.9	0.5	18.9*	-1.2
CC(C)NC(=O)N1Cc2cc(C(=O)NC3CCCC3)nc(-c3cccc(-c4cccnc4)c3)c2[C@@H]1CCO	.	.	-11.6	.	.	.
COc1ccc(-c2cc(-c3ccc(OC)cc3)[nH]n2)cc1	0.2	4.4	-2.4	-4.3	17.4*	0.5
Cc1cc(C(=O)OC2CCOC2=O)c2ccccc2n1 (stereo not given)	-0.1	5.9	-3.2	-4.3	19.4*	-3.8
N#CC1(C#N)C(c2ccccc2)OC23CCCCCC2C1(C#N)C(=N)O3 (stereo not given)	3.9	-1.2	9.3	0.1	-19.6	.

Screening data: PubChem BioAssay, several laboratories
